For 6 molecules, composite z-score, composite Z-score and z-score results are on record in PubChem BioAssay.

One test concerns the target Albumin (Bos taurus) (UniProt P02769). Briefly: bovine serum albumin binders on microarray, profiling panel, artefact control for SMM control protein annotation, biochemical, small-molecule microarray, Alexa647 label, 635/667 nm fluorescence (AID 1118).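 Further: score merges 667 nm emission intensity and signal-to-noise per printed compound spot.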 Particulars: BSA-A647 binding, fluorescence 635 nm, higher = more signal.
Test [1] can be described thus: small-molecule microarray binders of probe aXIP, primary screen, biochemical, NeuroSMM set, 635/667 nm fluorescence (AID 1119).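 Further: probe is the protein aXip251-270 applied at 1 µg/mL to compound-printed slides; binding of probe to printed compounds measured as 667 nm fluorescence plus signal to noise.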 Particulars: higher = more signal, called active from +8 up or from −8 down.
A short description of test [2]: small-molecule binders of probe aNOTCH3, primary screen, biochemical, small-molecule microarray, 635/667 nm fluorescence (AID 1120).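 Further: probe is a biotin-tagged antibody raised against NOTCH3 rather than NOTCH3 protein; score merges spot fluorescence near 667 nm with spot signal to noise.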 Particulars: higher = more signal.
A short description of test [3]: small-molecule binders of probe aNOTCH2, primary screen, biochemical, small-molecule microarray, 635/667 nm fluorescence (AID 1121).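 Further: score merges feature fluorescence read at 667 nm with its signal to noise.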 Particulars: higher = more signal.
Test [4] concerns the target Carbonic anhydrase 2 (Homo sapiens) (UniProt P00918). Briefly: CAII small-molecule binders, profiling panel, biochemical, small-molecule microarray, Alexa647-labelled CAII (AID 1122). Conditions: CAII-A647 binding fluorescence, higher = more signal.
A short description of test [5]: COS7 lysate on small-molecule microarray, probe aHis, 635 nm (AID 1123).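 Further: z-score combines 667nm fluorescence intensity with signal-to-noise per printed compound spot.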 Conditions: COS7 cell lysate, fluorescence, higher = more signal.
Test [6] can be described thus: compound binding in COS7 lysate, probe aLAP1, primary screen, cell lysate, small-molecule microarray (AID 1124).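 Further: lysate comes from COS7 cells expressing LAP1 and is applied at 0.3 µg/mL; score merges spot fluorescence near 667 nm with signal-to-noise over triplicate slides.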 Particulars: probe aLAP1, fluorescence, higher = more signal.
The next test concerns Sam68 (KHDRBS1). As to the kind of experiment: Sam68 small-molecule binders, primary screen, biochemical, small-molecule microarray, 635 nm fluorescence (AID 1125).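 Further: score merges 667 nm channel intensity with signal to noise over triplicate slides.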 Particulars: small-molecule microarray binding, higher = more signal.
The test system of test [7] is Chordin-like protein 2 (CHRDL2). Briefly: CHRDL2 small-molecule binders, primary screen, biochemical, small-molecule microarray, 635 nm fluorescence (AID 1126).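 Further: printed compound slides probed with Chrdl2 protein at 4 µg/mL for 1 h at 4 C; score merges 667 nm emission intensity with signal to noise over three replicate slides.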 Particulars: small-molecule microarray binding, fluorescence 635 nm; higher = more signal.
Test [8] concerns the target Concanavalin-A (Canavalia ensiformis) (UniProt P02866). Briefly: ConA small-molecule binders, primary screen, artefact control for SMM control protein annotation, biochemical, small-molecule microarray, Alexa647 label, 635 nm (AID 1127).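 Further: z combines 667 nm emission intensity with signal-to-noise across three replicate slides.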 Conditions: ConA-A647 binding fluorescence, higher = more signal.
Test [9] is described as follows: anti-His antibody binders, primary screen, artefact control for SMM control protein annotation, biochemical, small-molecule microarray, 635 nm fluorescence (AID 1128).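 Further: score merges feature fluorescence with signal-to-noise for each printed compound spot.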 Conditions: anti-His Alexa647 antibody binding, higher = more signal.
In test [10] the test system is Human papillomavirus type 1a E7 protein (residues 1-88). As to the kind of experiment: HPV1a E7 small-molecule binders, primary screen, biochemical, small-molecule microarray, residues 1-88, 635 nm (AID 1129). Conditions: small-molecule microarray binding, fluorescence 635 nm; higher = more signal.
Test [11] has as its target Focal adhesion kinase 1 (Homo sapiens) (UniProt Q05397). Briefly: small-molecule microarray binders of FAK, primary screen, biochemical, 635/667 nm fluorescence, BSA, DTT (AID 1130).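 Further: composite of spot emission at 667 nm and signal to noise over triplicate slides.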 Particulars: PTK2 binding, 635 nm fluorescence, higher = more signal.
Test [12] has as its system Fibrinogen (Alexa647-labelled). As to the kind of experiment: fibrinogen binders on compound microarrays, profiling panel, artefact control for SMM control-protein annotation, biochemical, small-molecule microarray, 635/667 nm fluorescence (AID 1131).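 Further: z-score merges 667 nm fluorescence with per-spot signal-to-noise over triplicate slides.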 Particulars: fibrinogen-A647 binding fluorescence, higher = more signal.
Test [13] has as its target Follistatin (Homo sapiens) (UniProt P19883). As to the kind of experiment: follistatin binders on small-molecule microarrays, primary screen, biochemical, small-molecule microarray, 635/667 nm fluorescence (AID 1132). Conditions: FST binding, 635 nm fluorescence, higher = more signal.
The target in test [14] is Fibroblast growth factor 2 (Homo sapiens) (UniProt P09038). As to the kind of experiment: FGF2 binders on small-molecule microarrays, primary screen, biochemical, small-molecule microarray, 635/667 nm fluorescence (AID 1133). Conditions: small-molecule microarray binding, FGF2, fluorescence 635/667; higher = more signal.
Test [15] in a line: mitochondrial membrane potential change in A549 cells, profiling panel, cell-based, JC-1 fluorescence, basal, 24 h, 100 nL (AID 1138).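 Further: A549 lung adenocarcinoma cells under basal conditions with no added stimulus; test concentration not given here.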 Conditions: higher = more signal.
A further test has as its system Lefty1. Briefly: Lefty1 binders on small-molecule microarrays, primary screen, biochemical, small-molecule microarray, 635/667 nm fluorescence (AID 1139). Particulars: small-molecule microarray binding, fluorescence 635/667; higher = more signal.
Test [16] relates to wheat germ agglutinin (Triticum aestivum), Alexa647-labelled. Briefly: wheat germ agglutinin binders on compound microarrays, profiling panel, artefact control for SMM control-protein annotation, biochemical, small-molecule microarray, 635/667 nm fluorescence (AID 1140).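 Further: score merges 667 nm feature emission with signal to noise over triplicate slides.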 Particulars: WGA-A647 binding, 635 nm fluorescence, higher = more signal.
The target of test [17] is Luciferin 4-monooxygenase (Photinus pyralis) (UniProt P08659). As to the kind of experiment: firefly luciferase enzyme inhibitors, primary screen, biochemical, luminescence, purified enzyme, 2006 set (AID 1141).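 Further: cell-free assay with purified firefly luciferase at 100 ng per well in PBS; test concentration not given here.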 Particulars: SteadyGlo luminescence, 30 min, higher = more signal, called active from +8 up or from −8 down.

SMILES strings stand for the structures. Active and inactive are the calls of the source.

Chain of Follistatin (Homo sapiens) (P19883 whole entry, looked up): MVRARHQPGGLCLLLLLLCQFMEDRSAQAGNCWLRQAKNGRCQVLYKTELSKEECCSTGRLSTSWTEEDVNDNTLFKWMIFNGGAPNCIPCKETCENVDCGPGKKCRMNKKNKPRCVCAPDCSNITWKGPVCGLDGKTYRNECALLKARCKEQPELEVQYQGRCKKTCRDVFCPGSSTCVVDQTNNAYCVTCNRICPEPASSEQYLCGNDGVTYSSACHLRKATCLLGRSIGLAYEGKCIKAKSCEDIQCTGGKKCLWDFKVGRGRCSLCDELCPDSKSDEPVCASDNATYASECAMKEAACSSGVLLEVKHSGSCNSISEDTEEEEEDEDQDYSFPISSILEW
Chain of Luciferin 4-monooxygenase (Photinus pyralis) (P08659 whole entry, looked up): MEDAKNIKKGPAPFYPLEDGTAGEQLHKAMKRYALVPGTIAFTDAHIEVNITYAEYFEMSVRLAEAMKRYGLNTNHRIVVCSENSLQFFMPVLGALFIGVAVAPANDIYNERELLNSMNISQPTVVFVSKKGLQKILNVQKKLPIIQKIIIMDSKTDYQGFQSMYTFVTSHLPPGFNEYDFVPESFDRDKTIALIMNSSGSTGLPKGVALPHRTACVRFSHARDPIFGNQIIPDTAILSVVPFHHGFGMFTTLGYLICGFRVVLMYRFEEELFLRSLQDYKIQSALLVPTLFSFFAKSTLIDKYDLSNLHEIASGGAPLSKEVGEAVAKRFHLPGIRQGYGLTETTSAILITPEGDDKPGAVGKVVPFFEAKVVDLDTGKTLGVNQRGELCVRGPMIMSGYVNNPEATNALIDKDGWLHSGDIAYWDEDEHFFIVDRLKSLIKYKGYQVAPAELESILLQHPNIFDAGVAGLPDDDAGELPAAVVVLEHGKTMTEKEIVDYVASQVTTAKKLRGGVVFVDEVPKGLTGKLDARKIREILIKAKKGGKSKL
Chain of Fibroblast growth factor 2 (Homo sapiens) (P09038 whole entry, looked up): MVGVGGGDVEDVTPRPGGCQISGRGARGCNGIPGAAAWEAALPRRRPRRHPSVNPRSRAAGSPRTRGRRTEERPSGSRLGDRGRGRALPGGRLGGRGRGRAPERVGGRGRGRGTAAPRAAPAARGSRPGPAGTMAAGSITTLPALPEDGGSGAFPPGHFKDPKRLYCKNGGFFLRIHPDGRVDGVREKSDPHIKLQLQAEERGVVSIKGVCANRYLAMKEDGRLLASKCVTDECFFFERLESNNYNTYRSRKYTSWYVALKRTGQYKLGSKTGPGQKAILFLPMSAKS
Chain of Concanavalin-A (Canavalia ensiformis) (P02866 whole entry, looked up): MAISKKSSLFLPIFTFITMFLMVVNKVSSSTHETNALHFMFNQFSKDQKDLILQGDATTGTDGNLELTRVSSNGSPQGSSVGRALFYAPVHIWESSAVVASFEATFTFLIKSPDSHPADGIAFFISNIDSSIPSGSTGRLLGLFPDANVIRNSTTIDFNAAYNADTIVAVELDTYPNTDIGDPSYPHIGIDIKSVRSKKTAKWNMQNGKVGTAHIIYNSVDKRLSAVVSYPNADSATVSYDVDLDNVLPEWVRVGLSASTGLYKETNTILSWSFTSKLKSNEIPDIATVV
Chain of Albumin (Bos taurus) (P02769 whole entry, looked up): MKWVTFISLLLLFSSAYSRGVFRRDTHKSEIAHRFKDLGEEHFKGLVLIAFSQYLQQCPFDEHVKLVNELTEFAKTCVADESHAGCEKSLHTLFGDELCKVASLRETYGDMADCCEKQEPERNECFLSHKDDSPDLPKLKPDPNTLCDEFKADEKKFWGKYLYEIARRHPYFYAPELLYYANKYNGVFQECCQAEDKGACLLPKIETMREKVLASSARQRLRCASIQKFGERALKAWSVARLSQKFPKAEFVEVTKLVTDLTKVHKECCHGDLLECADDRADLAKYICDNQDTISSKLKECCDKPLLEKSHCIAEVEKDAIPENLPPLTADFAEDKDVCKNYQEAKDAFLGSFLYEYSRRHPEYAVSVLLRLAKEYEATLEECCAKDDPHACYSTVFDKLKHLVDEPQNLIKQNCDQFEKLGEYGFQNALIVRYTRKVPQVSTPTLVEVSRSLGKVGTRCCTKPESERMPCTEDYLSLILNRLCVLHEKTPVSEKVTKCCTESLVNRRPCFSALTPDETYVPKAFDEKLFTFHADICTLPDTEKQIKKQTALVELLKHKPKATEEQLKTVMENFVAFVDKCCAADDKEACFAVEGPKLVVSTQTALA
Chain of Focal adhesion kinase 1 (Homo sapiens) (Q05397 whole entry, looked up): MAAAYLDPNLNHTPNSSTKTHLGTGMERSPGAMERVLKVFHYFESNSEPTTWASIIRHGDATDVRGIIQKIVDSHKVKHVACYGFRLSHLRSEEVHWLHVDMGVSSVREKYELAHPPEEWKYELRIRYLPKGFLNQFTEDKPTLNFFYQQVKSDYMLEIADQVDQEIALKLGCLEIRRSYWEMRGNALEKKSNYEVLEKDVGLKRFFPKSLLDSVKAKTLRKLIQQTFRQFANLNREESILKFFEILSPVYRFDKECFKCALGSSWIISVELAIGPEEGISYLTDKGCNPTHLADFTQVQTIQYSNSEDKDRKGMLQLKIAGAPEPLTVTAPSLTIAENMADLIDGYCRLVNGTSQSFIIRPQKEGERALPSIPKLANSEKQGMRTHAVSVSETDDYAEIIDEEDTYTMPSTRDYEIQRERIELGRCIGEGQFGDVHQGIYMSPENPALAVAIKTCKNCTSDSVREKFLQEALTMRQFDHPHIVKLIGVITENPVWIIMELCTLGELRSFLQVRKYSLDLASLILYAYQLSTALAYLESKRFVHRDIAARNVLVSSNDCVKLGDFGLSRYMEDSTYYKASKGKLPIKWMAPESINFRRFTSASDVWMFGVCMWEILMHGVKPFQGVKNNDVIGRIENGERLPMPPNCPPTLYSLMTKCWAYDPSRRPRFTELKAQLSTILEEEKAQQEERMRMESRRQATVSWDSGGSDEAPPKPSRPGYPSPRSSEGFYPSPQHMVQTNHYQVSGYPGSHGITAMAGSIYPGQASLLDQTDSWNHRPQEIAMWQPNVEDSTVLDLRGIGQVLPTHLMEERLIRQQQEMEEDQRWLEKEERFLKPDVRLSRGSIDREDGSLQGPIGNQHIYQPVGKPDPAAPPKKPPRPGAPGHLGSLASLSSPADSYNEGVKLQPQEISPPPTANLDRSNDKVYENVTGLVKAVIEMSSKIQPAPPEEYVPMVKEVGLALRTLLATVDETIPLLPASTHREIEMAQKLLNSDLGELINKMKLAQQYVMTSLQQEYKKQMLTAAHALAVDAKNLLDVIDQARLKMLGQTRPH

In the case of `CCN1C(C)=C(C(=O)OC)[C@@H](c2ccccc2)N2C(=O)[C@@]3(C(=O)OC)O[C@@]12[C@@H]1C(=O)CCC[C@@H]13`, the composite z-score is -0.439 with Albumin (Bos taurus); -0.0345 in test [2]; -0.195 in test [3]; 0.558 in [4]; -0.503 in [5]; -0.227 in test [6]. The composite z-score with Sam68 (KHDRBS1) is 0.475; in test [7] it was 1.46; in test [8] it was -0.92; in test [9] it was -0.116; in test [10], -0.356; in test [11] it was -0.315. The composite z-score in test [12] is -1.47; in [13], 1.29; in [14] it was 1.01; with Lefty1 it was 1.48; in test [16] it was -1.05. In addition, in [1], the composite Z-score is -0.166 (inactive). Further, the z-score in test [15] is 0.862; in [17], -2.3 (inactive).
For `COc1ccc([Si](C)(C)[C@@H]2[C@@H](CCO)O[C@]3(C(=O)N(Cc4ccc(NC(=O)[C@H](C)O)cc4)c4ccccc43)[C@H]2C)cc1`, the composite z-score was 0.762 with Albumin (Bos taurus); -0.0288 in test [2]; -0.127 in test [3]; 0.348 in test [4]; 1.42 in [5]; -0.0561 in test [6]. In addition, the composite z-score in the test with Sam68 (KHDRBS1) is 1.32; in test [7], -0.0817; in test [8], 1.08; in test [9], 1.79; in test [10], 1.06; in [11], 0.293. Besides, the composite z-score in [12] is 0.94; in test [13] it was 0.403; in test [14], 0.137; with Lefty1, 0.215; in test [16], 0.852. In test [1], the composite Z-score was 0.423 (inactive). The figures for the z-score in test [15] and in test [17] were -1.61 and -0.546 (inactive), respectively.
In the case of `COCCOC(=O)N1C(=O)[C@@]2(c3cc(C#CC4=CCCCC4)ccc31)[C@H](C(=O)NC[C@H](O)c1ccccc1)[C@H]1C(=O)O[C@H](c3ccccc3)[C@H](c3ccccc3)N1[C@@H]2c1ccc(OCCO)cc1`, the composite z-score was 0.723 in the test with Albumin (Bos taurus); 0.0739 in [2]; -0.0986 in test [3]; 0.224 in test [4]; 1.9 in test [5]; -0.0647 in [6]. Further, the composite z-score in the test on Sam68 (KHDRBS1) was 1.3; in test [7], 0.629; in test [8], 1.12; in [9], 0.577; in test [10], 1.2; in test [11] it was 0.221. The composite z-score came out at 0.955 in test [12]; 1.35 in [13]; 1.22 in [14]; 1.08 with Lefty1; 0.971 in test [16]. Moreover, in [1], the composite Z-score was -0.0384 (inactive). Moreover, the z-score in test [15] was -1.73; in [17], -0.526 (inactive).
Consider `COC(=O)Cn1c(C(=O)N2CCCC2)cc2c1C[C@H]1CN(C(=O)c3ccccc3)[C@@](Cc3ccc(OC)cc3)(C(=O)OC)[C@@H]21`, for which the composite z-score is 0.92 with Albumin (Bos taurus); 0.707 in [2]; 0.375 in [3]; 0.587 in [4]; 2.68 in test [5]; -0.268 in test [6]. In addition, the composite z-score in the test with Sam68 (KHDRBS1) came out at 0.931; in test [7], 0.207; in test [8] it was 0.73; in test [9], 1.9; in [10], 1.24; in test [11], 1.67. Moreover, the composite z-score in test [12] was 0.972; in [13], 0.43; in test [14] it was -0.612; in the test with Lefty1, -0.544; in test [16] it was 1.18. Moreover, in test [1], the composite Z-score was 1.09 (inactive). In addition, the values for the z-score in [15] and in [17] were 1.31 and 1.78 (inactive), respectively.
For the molecule `C=C(CCCC)/C(=C/C[C@H](OC(=O)c1ccncc1)c1cccc(OCCO)c1)c1cc(C(=O)OC)ccc1OC`, the composite z-score is -0.2 with Albumin (Bos taurus); 0.074 in test [2]; -0.131 in test [3]; 0.0309 in [4]; 1.09 in test [5]; -0.132 in [6]. For the same molecule, the composite z-score was 0.711 in the test with Sam68 (KHDRBS1); 0.363 in test [7]; 0.724 in test [8]; 1.06 in [9]; 0.492 in test [10]; -0.0622 in [11]. Further, the composite z-score in test [12] worked out at 0.723; in [13] it was 0.852; in test [14], 1.59; with Lefty1 it was 1.17; in test [16], 0.311. Further, in [1], the composite Z-score was -0.331 (inactive). The z-score is 0.397 in test [15] and 0.34 (inactive) in [17].
Take `COc1cccc([C@@H]2[C@@H](C)CC[C@H]3C(=O)N4[C@H](c5cccc(OC)c5)[C@@H](C)CC[C@H]4C(=O)N23)c1`: the composite z-score with Albumin (Bos taurus) was 0.447; in test [2], 0.0193; in test [3], -0.0262; in [4], 0.35; in test [5], 0.69; in [6] it was 1.06. The composite z-score with Sam68 (KHDRBS1) is 0.656; in test [7], 0.811; in [8] it was 0.0858; in test [9] it was 0.584; in test [10], 0.276; in test [11], -0.175. Further, the composite z-score turned out to be 0.817 in [12]; 0.614 in [13]; 0.428 in test [14]; 0.418 with Lefty1; 0.248 in test [16]. Besides, the composite Z-score in test [1] was -0.155 (inactive). Also, the values for the z-score in test [15] and in test [17] were 1.55 and -1.78 (inactive), respectively.
